In PubChem BioAssay (NCI) one finds growth data, which are given here for eight molecules.

About 83,000 compounds went through this panel and 20% of them were active in at least one assay; those are over-represented in the sample as a whole.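 The endpoint reported here, percent growth, reads 100 for growth as untreated, 0 for no net growth and -100 for all cells dead.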 Unmarked numbers belong to inactive results. The source made the active and inactive calls. The calls were made as follows: active = growth percent below 10; inactive = the rest.

Test systems include HCT-15 colon; HT29 colon; SNB-75 CNS; SNB-19 CNS; U251 CNS; PC-3 prostate; SK-MEL-5 melanoma; UACC-62 melanoma; LOX IMVI melanoma; SK-MEL-28 melanoma; EKVX NSCLC; SN12C renal; UO-31 renal; TK-10 renal; ACHN renal; CAKI-1 renal; A498 renal; CCRF-CEM leukemia; MOLT-4 leukemia.
Holding throughout (test): NCI-60 one-dose screen, 48 h (100 = growth as untreated, 0 = no growth, -100 = all killed)
What all share (details): 10 µM unless noted

As for `O=C(NOC[C@H](O)CO)c1ccc(F)c(F)c1Nc1ccc(I)cc1F`, the growth with HCT-15 colon is 53%; with HT29 colon, 7.15% (active); with SNB-75 CNS, 59.9%; in the experiment with SNB-19 CNS, 49.1%; in the experiment on U251 CNS, 38.6%; with PC-3 prostate it was 92.8%. For the same molecule, the growth was 42.5% in the experiment on SK-MEL-5 melanoma; -10.7% (active) with UACC-62 melanoma; 23.1% in the experiment with LOX IMVI melanoma; -2.06% (active) in the experiment on SK-MEL-28 melanoma; 57.6% in the experiment on EKVX NSCLC; 49.5% with SN12C renal. Also, the growth with UO-31 renal was 24.6%; in the experiment with TK-10 renal, 41.4%; in the experiment on ACHN renal, 47.6%; with CAKI-1 renal, 34.3%; in the experiment on A498 renal, -19.9% (active); in the experiment on CCRF-CEM leukemia, 83.7%. Besides, in the experiment with MOLT-4 leukemia, the growth was 66.6%.

With `COC1CCC(N2C(=O)CNc3ncc(-c4ccc(C(C)(C)O)nc4)nc32)CC1` (configuration not stated), the growth with HCT-15 colon was 10.1%; in the experiment with HT29 colon it was 5.39% (active); in the experiment on SNB-75 CNS, -22.7% (active); in the experiment with SNB-19 CNS, 13.5%; in the experiment on U251 CNS, 2.23% (active); with PC-3 prostate, 8.06% (active). The growth in the experiment with SK-MEL-5 melanoma was -45.2% (active); with UACC-62 melanoma, -21% (active); in the experiment with LOX IMVI melanoma, 2.43% (active); in the experiment on SK-MEL-28 melanoma, -8.74% (active); in the experiment with EKVX NSCLC, 10.9%; in the experiment with SN12C renal, 7.07% (active). For the same molecule, the growth in the experiment with UO-31 renal is -10.7% (active); with TK-10 renal, -13.4% (active); in the experiment with ACHN renal, 7.04% (active); with CAKI-1 renal, -1.6% (active); in the experiment with A498 renal, -23.8% (active); in the experiment with CCRF-CEM leukemia, 11.4%. Moreover, in the experiment with MOLT-4 leukemia, the growth was 0.972% (active).

For `CNC(=O)c1cccc2cc(Oc3ccnc4cc(OCC5(N)CC5)c(OC)cc34)ccc12`, the growth in the experiment with HCT-15 colon is 57.8%; in the experiment with HT29 colon it was 34.6%; with SNB-75 CNS, 26.7%; in the experiment on SNB-19 CNS, 67.6%; in the experiment on U251 CNS, 66.4%; in the experiment on PC-3 prostate it was 66.9%. Also, the growth with SK-MEL-5 melanoma is 76.5%; in the experiment with UACC-62 melanoma, 82.2%; with LOX IMVI melanoma it was 46.3%; in the experiment on SK-MEL-28 melanoma, 87%; in the experiment with EKVX NSCLC it was 84.1%; in the experiment on SN12C renal it was 52.7%. Also, the growth in the experiment with UO-31 renal was 37.6%; with TK-10 renal it was 63.9%; with ACHN renal, 30.9%; with CAKI-1 renal, 38.2%; with A498 renal it was 57.1%; with CCRF-CEM leukemia it was 44.4%. Moreover, the growth in the experiment on MOLT-4 leukemia was 30.6%.

Regarding `COc1ccc(Cc2cc(-c3ccccc3C)n[nH]c2=O)cc1`, the growth in the experiment on HCT-15 colon was 107%; in the experiment with HT29 colon, 98.1%; with SNB-75 CNS it was 72.7%; with SNB-19 CNS, 87.1%; with U251 CNS, 100%; with PC-3 prostate it was 81.7%. Also, the growth is 99.2% in the experiment on SK-MEL-5 melanoma; 94.8% with UACC-62 melanoma; 109% with LOX IMVI melanoma; 106% in the experiment with SK-MEL-28 melanoma; 108% in the experiment with EKVX NSCLC; 92.3% in the experiment on SN12C renal. The growth was 76.8% in the experiment on UO-31 renal; 116% in the experiment on TK-10 renal; 104% in the experiment on ACHN renal; 109% in the experiment with CAKI-1 renal; 87.2% in the experiment on A498 renal; -41.2% (active) with CCRF-CEM leukemia. For the same molecule, the growth with MOLT-4 leukemia is 96.9%.

As to `O=C1NC(=O)C(c2cnc3ccccn23)=C1c1cn2c3c(cc(F)cc13)CN(C(=O)N1CCCCC1)CC2`, the growth in the experiment on HCT-15 colon is 56.7%; in the experiment on HT29 colon, 22.9%; in the experiment with SNB-75 CNS, 37.4%; in the experiment with SNB-19 CNS, 71.1%; with U251 CNS, 36.3%; in the experiment on PC-3 prostate it was 41.8%. In addition, the growth in the experiment with SK-MEL-5 melanoma was 32.8%; in the experiment on UACC-62 melanoma it was 40.1%; with LOX IMVI melanoma, 27.5%; in the experiment on SK-MEL-28 melanoma, 76.8%; in the experiment on EKVX NSCLC it was 68.6%; in the experiment on SN12C renal it was 63.2%. In addition, the growth in the experiment with UO-31 renal is 28.8%; in the experiment on TK-10 renal, 56.1%; in the experiment with ACHN renal, 39.7%; in the experiment with CAKI-1 renal it was 43.5%; in the experiment on A498 renal it was -10.5% (active); in the experiment on CCRF-CEM leukemia, 27.9%. In the experiment with MOLT-4 leukemia, the growth is 12.1%.

In the case of `CC(C)c1cc(CNc2nc(Nc3cc(C4CC4)[nH]n3)cc(N3CCN(C)CC3)n2)on1`, the growth in the experiment on HCT-15 colon was 6.83% (active); in the experiment on HT29 colon it was 0.12% (active); in the experiment on SNB-75 CNS, -64.2% (active); in the experiment on SNB-19 CNS it was 13.4%; in the experiment with U251 CNS, 1.02% (active); in the experiment on PC-3 prostate, 4.54% (active). The growth is -24.2% (active) in the experiment on SK-MEL-5 melanoma; -63.5% (active) with UACC-62 melanoma; -58.4% (active) in the experiment on LOX IMVI melanoma; -13.9% (active) in the experiment with SK-MEL-28 melanoma; 7.39% (active) in the experiment on EKVX NSCLC; 9.72% (active) with SN12C renal. The growth was -2.19% (active) in the experiment with UO-31 renal; -16.4% (active) in the experiment with TK-10 renal; 8.49% (active) with ACHN renal; 4.85% (active) in the experiment on CAKI-1 renal; -78.5% (active) in the experiment on A498 renal; 8.07% (active) in the experiment with CCRF-CEM leukemia. Also, the growth with MOLT-4 leukemia is 0.889% (active).

As to `Cc1ccc(F)c(NC(=O)Nc2ccc(-c3cccc4[nH]nc(N)c34)cc2)c1`, the growth is 7.06% (active) with HCT-15 colon; 2.74% (active) in the experiment with HT29 colon; 29.8% in the experiment on SNB-75 CNS; 27.2% in the experiment with SNB-19 CNS; 12.9% with U251 CNS; 30.8% in the experiment with PC-3 prostate. In addition, the growth in the experiment on SK-MEL-5 melanoma was 34.6%; in the experiment with UACC-62 melanoma, 37.1%; with LOX IMVI melanoma, -8.35% (active); in the experiment on SK-MEL-28 melanoma, 36.1%; in the experiment with EKVX NSCLC, 21.9%; in the experiment with SN12C renal, 24.9%. Further, the growth was 17.6% with UO-31 renal; 2.19% (active) with TK-10 renal; 15.4% in the experiment with ACHN renal; 31.8% in the experiment on CAKI-1 renal; 30.1% with A498 renal; 11.4% in the experiment on CCRF-CEM leukemia. For the same molecule, the growth in the experiment with MOLT-4 leukemia was 15.5%.

As to `CSc1nc2ncncc2[nH]1`, the growth in the experiment with HCT-15 colon is 101%; in the experiment on HT29 colon, 99.4%; with SNB-75 CNS it was 86.7%; in the experiment on SNB-19 CNS, 100%; in the experiment with U251 CNS, 101%; in the experiment on PC-3 prostate, 106%. In addition, the growth was 101% with SK-MEL-5 melanoma; 104% with UACC-62 melanoma; 97.5% in the experiment on LOX IMVI melanoma; 75.1% with SK-MEL-28 melanoma; 91.2% in the experiment on EKVX NSCLC; 91.4% in the experiment on SN12C renal. Moreover, the growth was 90.7% with UO-31 renal; 102% in the experiment on TK-10 renal; 104% in the experiment with ACHN renal; 621% with CAKI-1 renal; 78.2% in the experiment on A498 renal; 97.7% in the experiment on CCRF-CEM leukemia. Further, in the experiment with MOLT-4 leukemia, the growth was 95%.
